Data from PubChem BioAssay (Tox21).
Results filed as inconclusive are left out. The source made the active and inactive calls. Unless noted, calls come from the whole dose curve.

test: qHTS assay for small molecule agonists of the p53 signaling pathway (AID 651631); conditions: HCT-116 p53RE-bla reporter, beta-lactamase FRET ratio, 16 h; series mostly up to 73.3 µM; activation: at the top concentration; note: nearly all actives have a fitted effect of over 15% in size
Summary of the method: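 HCT-116 cells carrying a beta-lactamase reporter under p53 response elements were dosed with compound for 16 h at 37 °C. LiveBLAzer B/G FRET substrate was then added for 2 h at room temperature, and fluorescence intensity was read to detect pathway agonism.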
% is set by controls: 0 for no effect and ±100 for the full control effect.

Structure (SMILES) | activation | Potency
CCCCS | 1.99% [at 95.1 µM] (inactive) | –
CCNC(=O)C(C)OC(=O)Nc1ccccc1 (stereo not given) | -0.957% (inactive) | –
CC(C)(Sc1cc(C(C)(C)C)c(O)c(C(C)(C)C)c1)Sc1cc(C(C)(C)C)c(O)c(C(C)(C)C)c1 | -3.61% [at 34.7 µM] (inactive) | –
O=C(O)CCC(=O)Nc1ccc(S(=O)(=O)Nc2nccs2)cc1 | -5.43% [at 34.7 µM] (inactive) | –
CCCCC(CC)CCC(CC(C)C)OS(=O)(=O)O (stereo not given) | – | inactive
Cc1ccccc1C#N | -4.38% (inactive) | –
COC(=O)c1ccccc1Cl | -0.909% (inactive) | –
Cc1ccc2cccnc2c1 | -2.2% (inactive) | –
Cc1cc(N)no1 | 0.825% [at 95.1 µM] (inactive) | –
CN(C)CCC[C@@]1(c2ccc(F)cc2)OCc2cc(C#N)ccc21 | -3.93% (inactive) | –
CCN(CC)CC | 2.31% [at 95.1 µM] (inactive) | –
C=C(C)C(=O)OCCOC1CC2CC1C1C=CCC21 (stereo not given) | -1.45% [at 95.1 µM] (inactive) | –
O=C(O)CCCCCCCCCC(=O)O | -5.64% (inactive) | –
CC(O)CCCCn1c(=O)c2c(ncn2C)n(C)c1=O (stereo not given) | -5.2% (inactive) | –
C=CC(=O)CC | -4.12% [at 95.1 µM] (inactive) | –
CCOCCOCCOC(C)=O | -1.99% [at 95.1 µM] (inactive) | –
CCCCCC(=O)CC | 5.55% [at 95.1 µM] (inactive) | –
C/C=C(\C)C=O | -1.9% [at 95.1 µM] (inactive) | –

Structure (SMILES) | activation | Potency
NC[C@H]1O[C@H](O[C@H]2[C@H](O)[C@@H](O[C@H]3O[C@H](CO)[C@@H](O)[C@H](N)[C@H]3O)[C@H](N)C[C@@H]2N)[C@H](N)[C@@H](O)[C@@H]1O | – | inactive
Cc1ccc(NC(N)=O)cc1 | -2.34% [at 95.1 µM] (inactive) | –
CC(C)(O)CCCC1=CCC(C=O)CC1 (stereo not given) | 4.87% [at 95.1 µM] (inactive) | –
CCCC(=O)OC | -1.27% (inactive) | –
CCc1ccc(CC)cc1 | 2.74% [at 95.1 µM] (inactive) | –
CCCCCCCCCCCCCCCC(=O)OC | -2.08% [at 34.7 µM] (inactive) | –
O=S(=O)(O)CC(O)CCl (stereo not given) | 2.05% (inactive) | –
CC[N+](C)(CC)CC | -1.47% (inactive) | –
CCCCCCCCCCCCCCCCN(C)C | -4.5% [at 8.3 µM] (inactive) | –
Cc1cc(C)c(C)c(C)c1 | -2.52% (inactive) | –
O=C(O)COc1ccc2ccccc2c1 | -1.64% (inactive) | –
Cc1ccc(O)c([N+](=O)[O-])c1 | 1.48% [at 95.1 µM] (inactive) | –
Cc1ccc(N)nc1 | -0.418% (inactive) | –
CCCC(C)C(O)CC (stereo not given) | 1.91% (inactive) | –
N=C(N)N | -2.22% (inactive) | –
CN1C(CCl)Nc2cc(Cl)c(S(N)(=O)=O)cc2S1(=O)=O (stereo not given) | -2.95% (inactive) | –
CC(C)(C)C(=O)CC(=O)C(C)(C)C | -4.45% [at 95.1 µM] (inactive) | –

test: qHTS assay for small molecules that induce genotoxicity in human embryonic kidney cells expressing luciferase-tagged ATAD5 (AID 651632; active = well fitted activation curve with a large enough effect in the repeat runs; note: nearly all actives have a fitted effect of over 15% in size); conditions: HEK293T ATAD5-luciferase induction, 16 h; series mostly up to 83.3 µM; activation: at the top concentration
Summary of the method: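 Luminescence read-out: after 16 hr compound exposure at 37C, ATAD5-luciferase HEK293T cells received Amplite, 30 min RT, then CCD imaging. A rise in signal marks genotoxic stress.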

Structure (SMILES) | activation | Potency
CCCCS | -0.909% [at 95.3 µM] (inactive) | –
CCNC(=O)C(C)OC(=O)Nc1ccccc1 (stereo not given) | 2.82% (inactive) | –
CC(C)(Sc1cc(C(C)(C)C)c(O)c(C(C)(C)C)c1)Sc1cc(C(C)(C)C)c(O)c(C(C)(C)C)c1 | 2.16% [at 39.1 µM] (inactive) | –
O=C(O)CCC(=O)Nc1ccc(S(=O)(=O)Nc2nccs2)cc1 | -1.31% [at 39.1 µM] (inactive) | –
CCCCC(CC)CCC(CC(C)C)OS(=O)(=O)O (stereo not given) | – | inactive
Cc1ccccc1C#N | 0.523% (inactive) | –
COC(=O)c1ccccc1Cl | 4.62% (inactive) | –
Cc1ccc2cccnc2c1 | 1.43% (inactive) | –
Cc1cc(N)no1 | 1.67% [at 95.3 µM] (inactive) | –
CN(C)CCC[C@@]1(c2ccc(F)cc2)OCc2cc(C#N)ccc21 | -3.65% (inactive) | –
CCN(CC)CC | -0.999% [at 95.3 µM] (inactive) | –
C=C(C)C(=O)OCCOC1CC2CC1C1C=CCC21 (stereo not given) | 1.98% [at 95.3 µM] (inactive) | –
O=C(O)CCCCCCCCCC(=O)O | 7.45% (inactive) | –
CC(O)CCCCn1c(=O)c2c(ncn2C)n(C)c1=O (stereo not given) | 0.243% (inactive) | –
C=CC(=O)CC | -2.38% [at 95.3 µM] (inactive) | –
CCOCCOCCOC(C)=O | 1.04% [at 95.3 µM] (inactive) | –
CCCCCC(=O)CC | -2.26% [at 95.3 µM] (inactive) | –
C/C=C(\C)C=O | 2.52% [at 95.3 µM] (inactive) | –

Structure (SMILES) | activation | Potency
NC[C@H]1O[C@H](O[C@H]2[C@H](O)[C@@H](O[C@H]3O[C@H](CO)[C@@H](O)[C@H](N)[C@H]3O)[C@H](N)C[C@@H]2N)[C@H](N)[C@@H](O)[C@@H]1O | – | inactive
Cc1ccc(NC(N)=O)cc1 | 0.381% [at 95.3 µM] (inactive) | –
CC(C)(O)CCCC1=CCC(C=O)CC1 (stereo not given) | 0.505% [at 95.3 µM] (inactive) | –
CCCC(=O)OC | 1.9% (inactive) | –
CCc1ccc(CC)cc1 | 2.88% [at 95.3 µM] (inactive) | –
CCCCCCCCCCCCCCCC(=O)OC | 3.76% [at 39.1 µM] (inactive) | –
O=S(=O)(O)CC(O)CCl (stereo not given) | -3.24% (inactive) | –
CC[N+](C)(CC)CC | 1.2% (inactive) | –
CCCCCCCCCCCCCCCCN(C)C | 2.36% [at 8.08 µM] (inactive) | –
Cc1cc(C)c(C)c(C)c1 | 3.26% (inactive) | –
O=C(O)COc1ccc2ccccc2c1 | 1.55% (inactive) | –
Cc1ccc(O)c([N+](=O)[O-])c1 | -4.31% [at 95.3 µM] (inactive) | –
Cc1ccc(N)nc1 | 1.31% (inactive) | –
CCCC(C)C(O)CC (stereo not given) | 0.816% (inactive) | –
N=C(N)N | 1.25% (inactive) | –
CN1C(CCl)Nc2cc(Cl)c(S(N)(=O)=O)cc2S1(=O)=O (stereo not given) | -4.16% (inactive) | –
CC(C)(C)C(=O)CC(=O)C(C)(C)C | 2.06% [at 95.3 µM] (inactive) | –

test: qHTS assay for small molecule agonists of the p53 signaling pathway - cell viability (AID 651633); conditions: p53RE-bla HCT-116 viability, ATP luminescence, 16 h; series mostly up to 83.3 µM; activity change, negative = cytotoxicity: at the top concentration; note: nearly all actives have a fitted effect of over 30% in size
Summary of the method: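 p53RE-bla cells were treated with compound for 16 hours at 37 C. Cytotoxicity was then measured as CellTiter-Glo luminescence after 30 min at room temperature.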

Structure (SMILES) | activity change, negative = cytotoxicity | outcome
CCCCS | 5.01% [at 95.3 µM] (inactive) | –
CCNC(=O)C(C)OC(=O)Nc1ccccc1 (stereo not given) | 8.36% (inactive) | –
CC(C)(Sc1cc(C(C)(C)C)c(O)c(C(C)(C)C)c1)Sc1cc(C(C)(C)C)c(O)c(C(C)(C)C)c1 | 22.4% [at 39.1 µM] (inactive) | –
O=C(O)CCC(=O)Nc1ccc(S(=O)(=O)Nc2nccs2)cc1 | 12% [at 39.1 µM] (inactive) | –
CCCCC(CC)CCC(CC(C)C)OS(=O)(=O)O (stereo not given) | – | inactive
Cc1ccccc1C#N | 18.8% (inactive) | –
COC(=O)c1ccccc1Cl | 13.9% (inactive) | –
Cc1ccc2cccnc2c1 | 28.9% (inactive) | –
Cc1cc(N)no1 | 13.3% [at 95.3 µM] (inactive) | –
CN(C)CCC[C@@]1(c2ccc(F)cc2)OCc2cc(C#N)ccc21 | 2.49% (inactive) | –
CCN(CC)CC | 10.5% [at 95.3 µM] (inactive) | –
C=C(C)C(=O)OCCOC1CC2CC1C1C=CCC21 (stereo not given) | 15.1% [at 95.3 µM] (inactive) | –
O=C(O)CCCCCCCCCC(=O)O | 15.3% (inactive) | –
CC(O)CCCCn1c(=O)c2c(ncn2C)n(C)c1=O (stereo not given) | 11.6% (inactive) | –
C=CC(=O)CC | 16.7% [at 95.3 µM] (inactive) | –
CCOCCOCCOC(C)=O | 26.3% [at 95.3 µM] (inactive) | –
CCCCCC(=O)CC | 23% [at 95.3 µM] (inactive) | –
C/C=C(\C)C=O | 15.1% [at 95.3 µM] (inactive) | –

Structure (SMILES) | activity change, negative = cytotoxicity | outcome
NC[C@H]1O[C@H](O[C@H]2[C@H](O)[C@@H](O[C@H]3O[C@H](CO)[C@@H](O)[C@H](N)[C@H]3O)[C@H](N)C[C@@H]2N)[C@H](N)[C@@H](O)[C@@H]1O | – | inactive
Cc1ccc(NC(N)=O)cc1 | 20.9% [at 95.3 µM] (inactive) | –
CC(C)(O)CCCC1=CCC(C=O)CC1 (stereo not given) | -18% [at 95.3 µM] (inactive) | –
CCCC(=O)OC | 25.1% (inactive) | –
CCc1ccc(CC)cc1 | 17.9% [at 95.3 µM] (inactive) | –
CCCCCCCCCCCCCCCC(=O)OC | 19.8% [at 39.1 µM] (inactive) | –
O=S(=O)(O)CC(O)CCl (stereo not given) | -12% (inactive) | –
CC[N+](C)(CC)CC | 8.76% (inactive) | –
CCCCCCCCCCCCCCCCN(C)C | 8.53% [at 8.08 µM] (inactive) | –
Cc1cc(C)c(C)c(C)c1 | 4.8% (inactive) | –
O=C(O)COc1ccc2ccccc2c1 | -8.32% (inactive) | –
Cc1ccc(O)c([N+](=O)[O-])c1 | -13.6% [at 95.3 µM] (inactive) | –
Cc1ccc(N)nc1 | 18.1% (inactive) | –
CCCC(C)C(O)CC (stereo not given) | 7.83% (inactive) | –
N=C(N)N | 8.59% (inactive) | –
CN1C(CCl)Nc2cc(Cl)c(S(N)(=O)=O)cc2S1(=O)=O (stereo not given) | 24% (inactive) | –
CC(C)(C)C(=O)CC(=O)C(C)(C)C | 19.6% [at 95.3 µM] (inactive) | –
